Measured values: ChEMBL document CHEMBL4513216, “Probing the Open Global Health Chemical Diversity Library for Multistage-Active Starting Points for Next-Generation Antimalarials” (ACS Infect Dis, 2020)
The campaign covered roughly 65,000 compounds. About 2,100 (3.2%) showed an effect of 50% or more. The median lay at about -52%. The entries come from a sample that favours strong results as a whole.

Tested on: Plasmodium falciparum
Assay: Screen against P. falciparum Asexual Blood Stage (ABS), at 5uM
Type: functional, Dd2
Conditions: tested at 5 uM

Row | Compound | INHIBITION [%]
1 | O=C(N[C@@H]1CN[C@H]2CCCO[C@H]21)c1cccnc1 | -128
2 | O=C(C1CCCCC1)N1CC2(CCNCC2)C1 | -23.1
3 | Cc1n[nH]c2c1C(c1ccc(Cl)cc1)SCC(=O)N2 (stereo not given) | -12.6
4 | Cn1ccnc1CN1CCN2C[C@H](Oc3cncnc3)C[C@H]2C1 | -70.4
5 | O=C(CCc1ccccc1)N1C[C@H]2CCN[C@H]2C1 | -6.16
6 | c1cncc(OC[C@]23COC[C@H]2CN(Cc2ccsc2)C3)c1 | 20.3
7 | Cn1cc(CN2C[C@H](Oc3ncccc3F)[C@H]3OCCC[C@H]32)cn1 | -37
8 | Fc1ccccc1CO[C@@H]1C[C@H]2CN(c3ncccn3)CCN2C1 | -67.9
9 | c1cnc(N2CC[C@@H]3CN(Cc4ccncc4)CCO[C@@H]3C2)nc1 | -103
10 | COc1ncccc1CN1C[C@H]2CCN(C(C)C)C[C@H]2C1 | 9.06
11 | CC(NCC1CCN(CCO)CC1)c1ccc(F)c(Cl)c1 (stereo not given) | 84.1
12 | CCOCC(O)CN1CCN(C(=O)Cc2cccc(Cl)c2)CC1 (stereo not given) | -87.1
13 | NCC1Cc2cc(Cl)cc(-c3cncc(C(=O)N4CCCCC4)n3)c2O1 (stereo not given) | 76
14 | Oc1ccc(N2CCN(Cc3ccc(F)cc3Br)CC2)cc1 | -85.8
15 | Cc1cccc(CNC2CCN(CCc3ccncc3)CC2)c1C | 76.3
16 | Cc1noc(C)c1CN1C[C@@H]2CN(C(=O)c3cscn3)C[C@@H]2C1 | -82.3
17 | CC(Cc1ccc(Cl)cc1)N(C)C(=O)NCCS(C)(=O)=O (stereo not given) | -65.7
18 | CC(C)C[C@H](N)COc1cccc(F)c1Oc1cccc(Cl)c1 | 85.5
19 | CC(C)=CCN1C[C@@H]2CC[C@H]1CN(S(=O)(=O)c1cccnc1)C2 | -10.7
20 | CC(Cn1ccnc1)NCc1ccc2nonc2c1 (stereo not given) | -108
21 | Cc1ccc2c(CC(=O)N3C[C@@H](O)[C@H](N(C)C)C3)coc2c1 | 9.22
22 | Cc1ccc2c(c1)C(N(C)C)CC21CCN(CCO)CC1 (stereo not given) | 74.8
23 | COc1cc(C)c(-c2ccc(F)c3c2OC(CN)C3)cc1C (stereo not given) | 83.8
24 | O[C@@H]1CC(CNCc2ccc(Cl)cc2)(COc2cccnc2)C[C@@H]1O (stereo not given in full) | 70.3

Row | Compound | INHIBITION [%]
25 | CCCN(Cc1cccnc1)C1CC(C)(C)NC(C)(C)C1 | 77.6
26 | Cc1n[nH]c2c1C(c1ccc3c(c1)OCCO3)SCC(=O)N2 (stereo not given) | 8.75
27 | Cc1nc2c(C)cccc2cc1C(=O)N1CCC2(CCCNC2)C1 (stereo not given) | -31.7
28 | NCC1(c2cccc(Br)c2)CCOCC1 | 79.5
29 | Fc1ccc2c(c1)C1(CCNCC1)CC2OCC1CC1 (stereo not given) | 70.1
30 | CCN1C[C@@H]2CN(c3cc(OC)ncn3)CCC[C@]2(C(=O)O)C1 | -22
31 | Cc1ccc(CN2CC[C@H]3[C@H]2CC(=O)N3c2cccnc2)o1 | -38.1
32 | CN1CCN(C[C@@H]2OC[C@H]3CN(Cc4ccncc4)CC[C@H]32)CC1 | -51.3
33 | O=c1[nH]c(NC2CCCC2)nc2nccc(-c3ccco3)c12 | 72.4
34 | Cc1noc(C)c1CN1CCO[C@H]2CN(C3CCOCC3)C[C@H]21 | 3.95
35 | COc1cc(C(=O)NCC2(N(C)C)CCN(C)CC2)c2ccccc2n1 | 73.6
36 | CCN(Cc1cccnc1)CC1CCCO1 (stereo not given) | -162
37 | CCCN1C(=O)C2(CCCCC2)NC1c1cn(C)c(=O)n(C)c1=O (stereo not given) | -5.44
38 | Cn1cc(C2SCC(=O)Nc3c2cnn3C(C)(C)C)cn1 (stereo not given) | -6.82
39 | CN1CCC2(CC1)C(=O)N(C)c1ccc(F)cc12 | -95.4
40 | CSc1ccc(CNC2CCN(CCc3ccncc3)CC2)cc1 | 93
41 | CC(C)C1CN(c2cccc(C#N)n2)CCCN1CC1CC1 (stereo not given) | 84.3
42 | OC[C@H]1CN2CCN(c3ccccn3)C[C@@H]2[C@@H]1c1ccccc1 | -11.3
43 | Cc1cc(F)ccc1N1CCC(N2C[C@@H](CN(C)C)[C@@H](CO)C2)CC1 | 92.6
44 | O=C(c1nc(=O)[nH]c2ccccc12)N1CCCC2(CCNC2)C1 (stereo not given) | -74.6
45 | O=C(CN1CCCC(c2ccn[nH]2)C1)Nc1nc2c(s1)CCCC2 (stereo not given) | 86.1
46 | COc1ccc(-c2c(C)nn3c(=N)c(C#N)n[nH]c23)cc1OC | 87.8
47 | Cc1ccc2c(n1)N(CC1CC1)CCN(Cc1ccco1)C2 | -45.2
48 | O=C(N[C@H]1CN[C@H]2CCCO[C@H]21)c1cccnc1 | -13.5

Row | Compound | INHIBITION [%]
49 | CN(C)C(=O)CN1CC[C@@H]2O[C@@H](COCc3cccnc3)CC[C@@H]21 | -71.1
50 | Cn1cc(CN2CCC[C@]3(C[C@@H](Oc4ccccn4)CO3)C2)cn1 | -29.6
51 | Fc1cnc(N2CCO[C@H]3CN(CC4CCOC4)C[C@H]32)nc1 (stereo not given in full) | -57.2
52 | Cc1cc(N2CCN3CCCCC3C2)n2nc(C)c(C)c2n1 (stereo not given) | -76.1
53 | CSCC(=O)NS(=O)(=O)c1ccc(C#N)c(C(F)(F)F)c1 | -52.2
54 | Cc1cccc(CC(=O)N2CCCC(N(C)CCCN(C)C)C2)c1 (stereo not given) | -40.55
55 | CNC(=O)CN1C(=O)CCC12CCCN(Cc1ccccn1)C2 (stereo not given) | -14.2
56 | C[C@@H]1C[C@@H]2CCN(Cc3nccs3)C[C@H]2O1 | -26.9
57 | CC(C)Oc1ccc(C(O)CNCc2ccccc2C(F)(F)F)cc1 (stereo not given) | 83.2
58 | CCCN1CCN(Cc2nccn2CC)C(C)C1 (stereo not given) | -101
59 | Cc1ccc(C(=O)N2C[C@@H]3OCCN(CC4CCCC4)[C@@H]3C2)cn1 | -30
60 | N#Cc1cccc(S(=O)(=O)Nc2c(F)cccc2N2CCCC2)c1 | 74.1
61 | CCCN1CCN(C(=O)c2cncnc2C)[C@H]2CS(=O)(=O)C[C@H]21 | -87.7
62 | O=C1[C@H]2CN(Cc3ccoc3)C[C@H]2CN1Cc1ccncc1 | -110
63 | Cc1nc(C)c(C)c(N2CCC3(CCN(C)C3)C2)n1 (stereo not given) | 19.5
64 | Cn1nc(-c2cccs2)cc1[C@H]1CN2CC[C@H]1C[C@@H]2CN | -26
65 | O=C(c1cccc(-n2cnnn2)c1)N1CCC2(CC1)OCCO2 | -24.5
66 | c1ccc(CN2C[C@@H]3OCCN(c4ncccn4)[C@@H]3C2)nc1 | -56.2
67 | O=C(CC1[C@H]2CN(Cc3ccncc3)C[C@@H]12)N1CCCC1 (stereo not given in full) | -109
68 | Cc1nc2c(c(NCc3ccc(-c4ccccn4)s3)n1)CCNCC2 | 73.6
69 | CC[C@@H]1N(Cc2ccncc2)CCC[C@]12CCC(=O)N2CCOC | -38
70 | c1ccc(CN2CCCC[C@H]3CN(c4ncccn4)C[C@H]32)cc1 | 3.59
